Data on nine sequences can be found in publication PMC8384837, “Expanding the binding specificity for RNA recognition by a PUF domain”.

Common to all, as to assay: yeast three-hybrid, YBZ-1, SC-Leu-His + 0.5 mM 3-AT, 4 days
Details in all cases: tags: N-Gal4 AD-HA kept; label: inside an RPR1-promoter hybrid RNA with tandem MS2 sites; ssRNA

One assay deals with T1, PUM1 PUF domain R6-KWQ (Homo sapiens, UniProt Q14671 828-1176, N1043K;Y1044W).
T1 sequence: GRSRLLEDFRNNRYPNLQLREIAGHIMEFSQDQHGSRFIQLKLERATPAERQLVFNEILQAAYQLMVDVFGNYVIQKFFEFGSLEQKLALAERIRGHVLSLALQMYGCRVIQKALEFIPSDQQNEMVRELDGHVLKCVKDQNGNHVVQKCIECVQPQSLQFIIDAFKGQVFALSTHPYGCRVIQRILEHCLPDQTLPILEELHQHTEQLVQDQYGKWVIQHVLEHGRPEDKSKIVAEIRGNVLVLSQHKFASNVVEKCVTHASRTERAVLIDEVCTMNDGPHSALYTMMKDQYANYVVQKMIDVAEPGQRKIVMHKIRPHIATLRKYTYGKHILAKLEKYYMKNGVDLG
The gist of the method:
(§1)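 The interaction score is the log change in how often each variant appears, from input to selection. Frequencies came from PCR-amplified, Illumina-sequenced repeat regions of Pumilio-1 PUF domain libraries grown in strain YBZ-1 (LexA–MS2 coat fusion, HIS3 reporter) alongside matching RNA elements. Input plates were SC-Leu and selection plates were SC-Leu-His + 0.5 mM 3-AT, each for four days, and the log2 calculation used a pseudocount of 1 where a variant was absent.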

The target of another assay is PUM1 PUF domain R3-TRR (Homo sapiens, UniProt Q14671 828-1176, C935T;Q939R). In short, it runs like this:
as §1

The target of another assay is PUM1 PUF domain R7-LTL (Homo sapiens, UniProt Q14671 828-1176, S1079L;N1080T;E1083L). The gist of the method: as §1
The target in a further assay is PUM1 PUF domain R4-WSC (Homo sapiens, UniProt Q14671 828-1176, N971W;H972S;Q975C). The gist of the method: as §1
The target of a further assay is PUM1 PUF domain R4-EHL (Homo sapiens, UniProt Q14671 828-1176, N971E;Q975L). The gist of the method:
as §1

Another assay addresses PUM1 PUF domain R3-SHA (Homo sapiens, UniProt Q14671 828-1176, C935S;R936H;Q939A). The gist of the method:
as §1

Another assay deals with T2, PUM1 PUF domain R6-LWC (Homo sapiens, UniProt Q14671 828-1176, N1043L;Y1044W;Q1047C).
T2 sequence: T1 sequence with K216L, Q220C
In short, it runs like this:
as §1

A further assay concerns the target PUM1 PUF domain R3-TFW (Homo sapiens, UniProt Q14671 828-1176, C935T;R936F;Q939W). The gist of the method: as §1
In the next assay the target is T3, PUM1 PUF domain R6-GFC (Homo sapiens, UniProt Q14671 828-1176, N1043G;Y1044F;Q1047C).
T3 sequence: T1 sequence with K216G, W217F, Q220C
In short, it runs like this:
as §1

A further assay addresses PUM1 PUF domain R4-DYA (Homo sapiens, UniProt Q14671 828-1176, N971D;H972Y;Q975A). In short, it runs like this:
as §1

Residue numbers refer to the chain shown, from its start.

Turning to “GGCUAGAACUAGUGGAUCCCCCGGCGCCCGGCGGCUCGAGCCCGGGUAAGUGAAAAUAGUCUGCAUGCCGCCGGGCGCCAUGCCUGCAGGUCGACUCUAGAAAACAUG”, in the assay with PUM1 PUF domain R6-KWQ, the binding signal was 2.19 log2 enrichment (interaction score).
Take “GGCUAGAACUAGUGGAUCCCCCGGCGCCCGGCGGCUCGAGCCCGGGUAAGUGUAACUAGUCUGCAUGCCGCCGGGCGCCAUGCCUGCAGGUCGACUCUAGAAAACAUG”: the binding signal with PUM1 PUF domain R3-TRR is 5.18 log2 enrichment (interaction score).
As to “GGCUAGAACUAGUGGAUCCCCCGGCGCCCGGCGGCUCGAGCCCGGGUAAGUUUAAAUAGUCUGCAUGCCGCCGGGCGCCAUGCCUGCAGGUCGACUCUAGAAAACAUG”, the binding signal with PUM1 PUF domain R7-LTL is 4.96 log2 enrichment (interaction score).
Consider “GGCUAGAACUAGUGGAUCCCCCGGCGCCCGGCGGCUCGAGCCCGGGUAAGUGCAAAUAGUCUGCAUGCCGCCGGGCGCCAUGCCUGCAGGUCGACUCUAGAAAACAUG”, for which the binding signal with PUM1 PUF domain R6-KWQ was 5.25 log2 enrichment (interaction score).
In the case of “GGCUAGAACUAGUGGAUCCCCCGGCGCCCGGCGGCUCGAGCCCGGGUAAGUGUACAUAGUCUGCAUGCCGCCGGGCGCCAUGCCUGCAGGUCGACUCUAGAAAACAUG”, the binding signal was 2.22 log2 enrichment (interaction score) with PUM1 PUF domain R4-WSC and 1.89 log2 enrichment (interaction score) with PUM1 PUF domain R4-EHL.
As to “GGCUAGAACUAGUGGAUCCCCCGGCGCCCGGCGGCUCGAGCCCGGGUAAGUGUAAUUAGUCUGCAUGCCGCCGGGCGCCAUGCCUGCAGGUCGACUCUAGAAAACAUG”, the binding signal with PUM1 PUF domain R3-TRR was 3.68 log2 enrichment (interaction score).
Still for that read-out and setting: the value for “GGCUAGAACUAGUGGAUCCCCCGGCGCCCGGCGGCUCGAGCCCGGGUAAGUGUAAGUAGUCUGCAUGCCGCCGGGCGCCAUGCCUGCAGGUCGACUCUAGAAAACAUG” was 1.75 log2 enrichment (interaction score).
“GGCUAGAACUAGUGGAUCCCCCGGCGCCCGGCGGCUCGAGCCCGGGUAAGUGUAAAUAGUCUGCAUGCCGCCGGGCGCCAUGCCUGCAGGUCGACUCUAGAAAACAUG”: the binding signal is 1.03 log2 enrichment (interaction score) with PUM1 PUF domain R3-TRR; 4.29 log2 enrichment (interaction score) in the assay with PUM1 PUF domain R3-SHA; 2.87 log2 enrichment (interaction score) with PUM1 PUF domain R4-WSC; 3.16 log2 enrichment (interaction score) with PUM1 PUF domain R4-EHL; 2.54 log2 enrichment (interaction score) with PUM1 PUF domain R6-KWQ; 5.46 log2 enrichment (interaction score) with PUM1 PUF domain R6-LWC. Moreover, the binding signal is 4.12 log2 enrichment (interaction score) with PUM1 PUF domain R3-TFW and 2.74 log2 enrichment (interaction score) with PUM1 PUF domain R6-GFC.
In the case of “GGCUAGAACUAGUGGAUCCCCCGGCGCCCGGCGGCUCGAGCCCGGGUAAGUGUAUAUAGUCUGCAUGCCGCCGGGCGCCAUGCCUGCAGGUCGACUCUAGAAAACAUG”, the figures for the binding signal with PUM1 PUF domain R4-DYA and with PUM1 PUF domain R4-WSC were 7.28 log2 enrichment (interaction score) and 4.12 log2 enrichment (interaction score), respectively.
